Assay results taken from the supplement of paper PMC6992640.
± gives the standard deviation of the averaged measurements.

Legend:
Experiment in all cases: cell viability (% of vehicle); higher = less cytotoxic
Details in all cases: 10 µM; 72 h
[1] = system: HCI01 (cells of a triple-negative basal-like breast cancer xenograft)
[2] = system: HCI03 (cells of an ER-positive luminal breast cancer xenograft)
[3] = system: HCI09 (cells of a triple-negative luminal androgen receptor type breast cancer xenograft)
[4] = system: HCI11 (cells of an ER-positive luminal breast cancer xenograft)
[5] = system: HCI13 (cells of an ER-positive luminal breast cancer xenograft)
[6] = system: HCI16 (cells of a triple-negative basal-like breast cancer xenograft)
[7] = system: UCD52 (cells of a triple-negative basal-like breast cancer xenograft)
[8] = system: WHIM2 (cells of a triple-negative basal-like breast cancer xenograft)
[9] = system: WHIM30 (cells of a triple-negative basal-like breast cancer xenograft)
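Also: PDX cells carrying CMV promoter-driven luciferase, viability read as total photon flux per second by IVIS imaging following D-luciferin, vehicle control 0.1% DMSO.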

SMILES | cell viability [1] | cell viability [2] | cell viability [3] | cell viability [4] | cell viability [5] | cell viability [6] | cell viability [7] | cell viability [8] | cell viability [9]
CCN(CC)CC(=O)Nc1c(C)cccc1C [Lidocaine] | 107 ± 5.8 | 94.4 | 105 ± 5.4 | 100 | 100 ± 3.6 | 93.9 | 90.9 ± 16 | 74.4 ± 18 | 122 ± 21
CCCCCCCCCCCCCCCC(=O)OCC=C(C)C=CC=C(C)C=CC1=C(C)CCCC1(C)C [Retinyl (Vitamin A) Palmitate] | 102 ± 22 | 100 | 88.4 ± 3.2 | 88.1 | 79 ± 17 | 104 | 94.3 ± 4.9 | 112 ± 27 | 125 ± 13
CC(=O)Oc1ccc(C(c2ccc(OC(C)=O)cc2)c2ccccn2)cc1 [Bisacodyl] | 53.2 ± 14 | 130 | 30.9 ± 6.2 | 50.3 | 184 ± 16 | 70.9 | 80.9 ± 17 | 111 ± 43 | 76.5 ± 1.4
Cc1c(C(=O)Nc2ccc(N3CC(C)OC(C)C3)nc2)cccc1-c1ccc(OC(F)(F)F)cc1 (stereo not given) [LDE225 (NVP-LDE225,Erismodegib)] | 98.3 ± 17 | 119 | 66.8 ± 2.4 | 80.7 | 69.7 ± 4.5 | 94.8 | 80.8 ± 1.8 | 97.5 ± 14 | 86.1 ± 7.6
Nc1nc(=O)c2ncn(COC(CO)CO)c2[nH]1 [Ganciclovir] | 63.1 ± 33 | 124 | 94.8 ± 2 | 97.9 | 112 ± 17 | 126 | 87.3 ± 5.8 | 93.5 ± 46 | 142.4 ± 1.3
N#CC1CC2CC2N1C(=O)C(N)C12CC3CC(CC(O)(C3)C1)C2 (stereo not given) [Saxagliptin] | 95 ± 7.6 | 145 | 82.1 ± 5.7 | 89.2 | 85.7 ± 7 | 93.8 | 97.4 ± 5.6 | 123 ± 7.2 | 98 ± 2.8
COc1cc(C2Oc3cc(C4Oc5cc(O)cc(O)c5C(=O)C4O)ccc3OC2CO)ccc1O (stereo not given) [Silymarin] | 111 ± 32 | 129 | 102 ± 19 | 89.4 | 127 ± 3.3 | 116 | 107.79 ± 0.095 | 93.6 ± 18 | 91.7 ± 2
Cc1ncc([N+](=O)[O-])n1CC(O)CCl (stereo not given) [Ornidazole] | 94.9 ± 14 | 115 | 96 ± 7.9 | 83.2 | 111 ± 18 | 105 | 85.1 ± 4.3 | 88.1 ± 8.4 | 108 ± 10
OCC1OC(OC2(CCl)OC(CCl)C(O)C2O)C(O)C(O)C1Cl (stereo not given) [Sucralose] | 112 ± 2.4 | 128 | 91.4 ± 5.3 | 89.1 | 70 ± 4.5 | 140 | 70.9 ± 6.8 | 124 ± 30 | 110 ± 7.1
CCOc1nc2cccc(C(=O)OCc3oc(=O)oc3C)c2n1Cc1ccc(-c2ccccc2-c2nc(=O)o[nH]2)cc1 [Azilsartan Medoxomil] | 100 ± 6.8 | 162 | 107 ± 2.2 | 94.2 | 106 ± 14 | 124 | 111 ± 8.7 | 106 ± 18 | 127 ± 2.7
Cl.c1ccc(CN(CC2=NCCN2)c2ccccc2)cc1 [Antazoline HCl] | 133.9 ± 0.91 | 123 | 103 ± 1.1 | 119 | 109 ± 9.2 | 144 | 66.7 ± 18 | 92.52 ± 0.86 | 102 ± 8.3
CC(c1cc2ccccc2s1)N(O)C(N)=O (stereo not given) [Zileuton] | 101 ± 13 | 136 | 105 ± 10 | 101 | 134 ± 24 | 128 | 112 ± 4 | 112 ± 21 | 134 ± 13
C[N+](C)(C)CCOC(=O)CCC(=O)OCC[N+](C)(C)C.O.O.[Cl-].[Cl-] [Succinylcholine Chloride Dihydrate] | 109 ± 8 | 104 | 96.9 ± 9.6 | 97.2 | 112 ± 16 | 101 | 61.6 ± 1.2 | 89.3 ± 5.8 | 133 ± 22
CC1CCc2cc(F)cc3c(=O)c(C(=O)O)cn1c23 (stereo not given) [Flumequine] | 92.8 ± 10 | 156 | 93.1 ± 7.6 | 118 | 117 ± 6.8 | 138 | 107 ± 5.8 | 98.4 ± 4.2 | 135 ± 15
CN1CCN2c3ncccc3Cc3ccccc3C2C1 (stereo not given) [Mirtazapine] | 66.7 ± 36 | 149 | 91.4 ± 1.8 | 103 | 118 ± 26 | 114 | 86.1 ± 2.4 | 87.6 ± 30 | 138 ± 17
CSc1nc2cc(Oc3cccc(Cl)c3Cl)c(Cl)cc2[nH]1 [Triclabendazole] | 99.7 ± 4.9 | 108 | 83 ± 23 | 97.1 | 47.9 ± 7.4 | 127 | 89.2 ± 6.4 | 124 ± 34 | 134 ± 14
Cl.N=C(N)N [Guanidine HCl] | 77.2 ± 10 | 96.3 | 96.5 ± 9.5 | 85.6 | 125 ± 4.1 | 126 | 79.1 ± 8.1 | 97.7 ± 5.6 | 135 ± 2.3
CCCNC1CCc2nc(N)sc2C1.Cl.Cl.O (stereo not given) [Pramipexole 2HCl Monohydrate] | 126 ± 3.4 | 131 | 107.2 ± 0.44 | 110 | 97.4 ± 1.9 | 138 | 103 ± 16 | 94.3 ± 11 | 103 ± 4.9

SMILES | cell viability [1] | cell viability [2] | cell viability [3] | cell viability [4] | cell viability [5] | cell viability [6] | cell viability [7] | cell viability [8] | cell viability [9]
CN(CCOc1ccc(CC2SC(=O)NC2=O)cc1)c1ccccn1 (stereo not given) [Rosiglitazone] | 176 ± 35 | 162 | 129 ± 33 | 153 | 189 ± 26 | 142 | 124 ± 10 | 174 ± 17 | 199 ± 3.1
O=C1C(=O)c2ccccc2C(O)=C1C1CCC(c2ccc(Cl)cc2)CC1 (stereo not given) [Atovaquone] | 81.6 ± 34 | 82.3 | 27.7 ± 4.7 | 54.9 | 50 ± 1.9 | 116 | 78.9 ± 15 | 99.7 ± 8.7 | 72.4 ± 1.9
CN1C(C(=O)Nc2ccccn2)=C(O)c2ccccc2S1(=O)=O [Piroxicam] | 103 ± 9.8 | 102 | 53.8 ± 29 | 133 | 103 ± 3.6 | 90.5 | 88.27 ± 0.58 | 91.5 ± 17 | 117 ± 13
CC1(C)SC2C(NC(=O)C(N)c3ccccc3)C(=O)N2C1C(=O)[O-].[Na+] (stereo not given) [Ampicillin] | 101.47 ± 0.042 | 101 | 104 ± 9.8 | 84.6 | 86.7 ± 9.1 | 78.9 | 83.5 ± 3.9 | 77.9 ± 1.1 | 112 ± 20
COc1cc(C2c3cc4c(cc3C(OC3OC5COC(C)OC5C(O)C3O)C3COC(=O)C23)OCO4)cc(OC)c1O (stereo not given) [Etoposide] | 103 ± 7.8 | 94.2 | 90 ± 4.5 | 89.4 | 84 ± 3 | 69.7 | 120 ± 4.3 | 91.8 ± 6 | 95.3 ± 21
CCCCC1=NC2(CCCC2)C(=O)N1Cc1ccc(-c2ccccc2-c2nn[nH]n2)cc1 [Irbesartan] | 86.3 ± 2 | 105 | 94.6 ± 3.9 | 91.8 | 114 ± 2.4 | 107 | 103 ± 5.5 | 105 ± 4.9 | 82.7 ± 24
Nc1nc(N)c2nc(-c3ccccc3)c(N)nc2n1 [Triamterene] | 105 ± 25 | 148 | 116 ± 17 | 109 | 120 ± 12 | 138 | 123 ± 28 | 94.5 ± 15 | 122 ± 17
COc1ccc(-c2nc3ccc(C4=NNC(=O)CC4C)cc3[nH]2)cc1 (stereo not given) [Pimobendan] | 134 ± 7.2 | 132 | 129 ± 48 | 132 | 146 ± 11 | 121 | 119 ± 5.9 | 168.4 ± 1.3 | 119 ± 7
CS(=O)(=O)O.CS(=O)(=O)O.N=C(N)c1ccc2cc(OC(=O)c3ccc(N=C(N)N)cc3)ccc2c1 [Nafamostat Mesylate(FUT-175)] | 110 ± 13 | 82 | 43.9 ± 4.1 | 82.1 | 95.5 ± 20 | 98.4 | 106 ± 13 | 100 ± 34 | 105 ± 13
COC(=O)C1=C(C)NC(C)=C(C(=O)OC(C)C)C1c1cccc2nonc12 (stereo not given) [Isradipine (Dynacirc)] | 111 ± 18 | 118 | 48.7 ± 41 | 91.9 | 109 ± 6.2 | 117 | 76.2 ± 9.4 | 92.5 ± 11 | 88.7 ± 3.6
COc1cnc(NS(=O)(=O)c2ccc(N)cc2)nc1 [Sulfameter] | 97.7 ± 24 | 142 | 86.1 ± 1.6 | 83 | 93.22 ± 0.58 | 113 | 80.9 ± 21 | 92.2 ± 18 | 95.13 ± 0.27
COc1cc2c(cc1OC)CC(=O)N(CCCN(C)CC1Cc3cc(OC)c(OC)cc31)CC2.Cl (stereo not given) [Ivabradine HCl] | 105 ± 7.9 | 121 | 100 ± 19 | 114 | 99.3 ± 3.9 | 97.9 | 85.7 ± 11 | 93.2 ± 17 | 123 ± 5.3
CCN(CCCc1ccccc1)CCCc1ccccc1.O=C(O)CC(O)(CC(=O)O)C(=O)O [Alverine Citrate] | 99.4 ± 3.5 | 95.5 | 104 ± 10 | 94.6 | 190 ± 4.8 | 118 | 59.9 ± 0.87 | 88.6 ± 4 | 102 ± 15
CC1C(NC(=O)C(=NOC(C)(C)C(=O)O)c2csc(N)n2)C(=O)N1S(=O)(=O)O (stereo not given) [Aztreonam] | 104 ± 4.2 | 113 | 96.5 ± 6.8 | 109 | 118 ± 15 | 114 | 95.9 ± 3 | 84.4 ± 8.5 | 123 ± 30
O=S(=O)([O-])CCS.[Na+] [Mesna] | 112.4 ± 0.12 | 118 | 98.4 ± 6.8 | 103 | 141 ± 28 | 97.2 | 89.3 ± 3.8 | 100 ± 13 | 106 ± 6.6
NC(N)=NS(=O)(=O)c1ccc(N)cc1 [Sulfaguanidine] | 99.8 ± 16 | 135 | 88.6 ± 12 | 86.1 | 108 ± 7.2 | 135 | 85.4 ± 6.9 | 116 ± 6.5 | 118 ± 2.4
CCC1(O)CC2CN(CCc3c([nH]c4ccccc34)C(C(=O)OC)(c3cc4c(cc3OC)N(C)C3C(O)(C(=O)OC)C(OC(C)=O)C5(CC)C=CCN6CCC43C65)C2)C1.O=S(=O)(O)O (stereo not given) [Vinblastine sulfate] | 127 ± 23 | 88.5 | 61 ± 26 | 102 | 40.1 ± 2.1 | 144 | 80.3 ± 1.4 | 76.8 ± 13 | 102 ± 19
